# Laboratory results from PubChem BioAssay (NCI).
# Values joined by “and” are separate entries in the source; they are usually repeats but may differ in a detail not shown here. Equal values may be shown once. Compounds without any hit were thinned out: in the full panel of roughly 83,000, 20% have a hit.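 Each cell line was grown in a 96-well plate and treated with one concentration of compound for 48 hours. Values below 10 were considered active.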 Values without a mark were called inactive. Active and inactive are the calls of the source.
# Test system: MDA-MB-468 breast
# Test: NCI-60 one-dose screen, 48 h (100 = growth as untreated, 0 = no growth, -100 = all killed)
# Settings: 10 µM unless noted
row,SMILES,growth
1,Cc1c(C(=N)C(C#N)C#N)c(=N)oc2c1ccc1ccccc12,54.5%
2,C=C(C=O)[C@@H]1CC=C(C=O)CC1,20.2%
3,CCOS(=O)(=O)c1c(C(C)C)cc(C(C)C)cc1C(C)C,102%
4,c1ccc2[nH]c(-c3ccc(-c4nccc5c4[nH]c4ccccc45)cc3)nc2c1,44.8%
5,N#Cc1c(-c2ccccc2)cc(-c2ccccc2)n(CC(=O)NO)c1=O,43.5%
6,CCN(CC)CCCC(C)Nc1c(C)cnc2cc(Cl)c(C)cc12 (stereo not given),99.7%
7,COc1ccc2oc3c(C)c4c(c(C)c3c2c1)C(=O)N(Cc1ccccc1)C4=O,100%
8,O=C(/C=C/C12c3ccccc3C(c3ccccc31)C1C(=O)NC(=O)C12)c1ccccc1 (stereo not given),9.65% (active)
9,COc1ccc(C(=O)/C=C/c2c(Cl)nc3c(c(C)nn3-c3ccccc3)c2-c2ccc(Br)cc2)cc1,103%
10,CCN(CC)CCNc1ncnc2c1cnn2-c1ccc(Cl)cc1,57.6%
11,O=C(OCc1ccc2c(Cl)cc(Cl)c(O)c2n1)n1cncn1,14%
12,COc1cc(C2CC(c3cccc(Nc4ccncc4)c3)=NN2c2ccccc2)cc(OC)c1OC (stereo not given),25.8%
13,COc1ccc(C(=O)c2no[n+]([O-])c2C(=O)c2ccc(OC)cc2)cc1,-88.4% (active)
14,COc1ccc(NC(=O)c2ccoc2COc2ccccc2)cc1,116%
15,CCCCCCN(CCCCCC)CCC(=O)Nc1ccc(S(=O)(=O)c2ccc(NC(=O)CCN(CCCCCC)CCCCCC)cc2)cc1,92.9%
16,Cc1nn(-c2cccc(Cl)c2)c(C)c1N=Nc1ccc(Br)cc1,97.6%
17,CN=C(NC)N/N=C(C)\C=N\NC(=NC)NC,121%
18,Cc1[nH]c2ccccc2c1C1=CC(=O)C=CC1=O,72%
19,COc1cnc2c(c1)C(=O)c1c-2n(CCCBr)c(=O)c2cc([N+](=O)[O-])ccc12,-15.8% (active)
20,CCCCCC(C)(CC(=O)O)CC(=O)O,95.3%

row,SMILES,growth
1,CNC(=O)Nc1ccc(-c2ccc3ncnc(Nc4cccc(Cl)c4)c3c2)cc1,-29.2% (active)
2,O=C(Nc1nc(-c2ccccc2Cl)cs1)c1cc(-c2ccc(Cl)cc2)nc2ccc(Cl)cc12,89.4%
3,C[C@@H]1C[C@H]2C(=O)OCC(NC(=O)[C@H](Cc3cc(F)cc(F)c3)NC(=O)Nc3ccc(Cl)cc3F)C(=O)N3CCC[C@H]3C(=O)N3CCCC[C@H]3C(=O)N[C@@H](C)C(=O)N2C1 (stereo not given in full),-6.95% (active)
4,Cc1cc(N2CCCCC2)nc(NCc2cc(Nc3ccnc4cc(Cl)ccc34)ccc2F)n1,-60.3% (active)
5,C[C@@H]1CCCCCCCCC[C@H](O)C(=O)C[C@@H](SC[C@@H](O)C(=O)O)C(=O)O1,104%
6,CCn1c(Sc2nnc(NC(=O)CCN3CCCC3)s2)nc2c1c(=O)n(C)c(=O)n2C,101%
7,Clc1ccc(/C=N\N2CCCCCC2)cc1,106% and 122%
8,Cn1cc(CC2CC(=O)N(c3ccccc3)C2=O)sc1=NC(=O)c1ccccc1 (stereo not given),99.8%
9,NNCCc1ccccc1,113% and 89.6%
10,Nc1nc2ccc3[nH]ncc3c2c2c1CCCC2,-46.8% (active)
11,COc1cc([C@@H]2c3cc4c(cc3C(Br)[C@H]3COC(=O)[C@H]23)OCO4)cc(OC)c1OC (stereo not given in full),-49.3% (active)
12,Cc1cc(O)cc(-c2c(-c3ccnc(-c4cccnc4)c3)cnn2C)c1,48.1%
13,O=C(Nc1ccc(CO)cc1)c1ccccc1Nc1ccnc(C(F)(F)F)c1,123%
14,Cc1ccc(NC(=O)c2sc3nc4c(cc3c2N)C(=O)CCC4)cc1,32.7%
15,Clc1cccc(C2Cc3cnccc3-c3[nH]c4ccncc4c32)c1 (stereo not given),5.96% (active)
16,Clc1ccc2c(NCCCn3cnc4c(N5CCCC5)nc(Cl)nc43)ccnc2c1,107%
17,Nc1nc(-c2cccc([N+](=O)[O-])c2)c(N=Nc2ccccc2[N+](=O)[O-])s1,74.8%
18,C=COC(=O)CCCCCCCCC,100%
19,Cc1nc2ncnc(Cl)c2[nH]1,105%
20,COc1cc(-c2cc(/C=C3\C(=O)Nc4cc(Cl)ccc43)[nH]n2)cc(OC)c1OC,58.3%
